Test [1] can be described thus: inhibitors of TNFa-induced NFkB p65 translocation, primary screen, imaging, HUVEC, MLSMR starter and 10KST1 sets (AID 438;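 active = inhibition above 20% together with a positive visual image hit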;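 also: compound added about 3h40 before a 20 min TNFalpha stimulation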;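 as to inhibition: signal is the nuclear over cytoplasmic p65 intensity ratio per well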). The note with it: HUVEC TNFa-induced p65 nuclear translocation; cell count: measured here: nuclei count (cytotoxicity indicator), at 2.08 µM; inhibition: at 2 µM, stronger effect = higher value, 0% TNFa-plus-vehicle, 100% no-TNFa wells.
The nature of test [2]: inhibitors of mutant huntingtin aggregation, primary screen, imaging, exon1htt(103Q)mCFP cells, high-content imaging (AID 483;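 active = visual image review flags a hit and inhibition of aggregation exceeds 20%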;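 also: compound exposure lasted 3 days before fixation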;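 as to nuclei count: percent of the per-plate median nuclei count of sample wells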). The note with it: exon1htt(103Q)mCFP cell line, aggregate imaging, at 2 µM; inhibition of aggregation: stronger effect = higher value; nuclei count: measured here: cell count, toxicity.
The nature of test [3]: inhibitors of E-selectin induction by TNFa, primary screen, imaging, HUVEC, immunofluorescence, MLSMR starter and 10KST1 sets (AID 487;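 active = visually confirmed hit in the image check and inhibition above 20%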;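 as to inhibition: signal is fraction of cell area covered by stained E-selectin grains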;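 as to nuclei count: 100% = median nuclei count of all wells on the same plate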). The conditions noted are these: HUVEC TNFalpha-induced E-selectin immunofluorescence imaging, at 2 µM; inhibition: stronger effect = higher value; nuclei count: measured here: cell number, toxicity.
For test [4], the target named is Voltage-gated potassium channel subunit beta-2 (Rattus norvegicus) (UniProt P62483). The test can be described thus: KvBeta enzyme negative modulators, primary screen, biochemical, NADPH fluorescence (AID 622;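 active = fluorescence slope higher than the sample average by over 3 SD, cut at about -0.22 in these data, passing the limit was not always enough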;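 also: slope of raw intensity against log time taken from 70 to 1610 s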). The conditions noted are these: recombinant KvBeta, 4-cyanobenzaldehyde reduction, at 10 µM, stronger effect = higher value.
Test [5] has the same target. In words: KvBeta positive modulators, primary screen, biochemical, NADPH fluorescence (AID 623;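 active = NADPH fluorescence slope more negative than the mean of all samples by about 3 SD, 99.7% confidence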;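 also: fluorescence intensity change per second fitted from 20 to 320 s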). The conditions noted are these: Recombinant KvBeta, NADPH fluorescence decrease slope, 10 min; at 10 µM; stronger effect = lower value.
Test [6] addresses Alpha-2C adrenergic receptor (Homo sapiens) (UniProt P18825). In words: modulators of alpha2C/GIRK thallium flux, primary screen, cell-based, HEK293 alpha2C/GIRK1/2 (AID 624;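 active = fluorescence slope after compound addition differing from the mean of all screened samples at 99.7% confidence, in either direction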;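 also: slope of fluorescence ratio to pre-addition baseline per second over 15 to 24 s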). The note with it: thallium flux BTC fluorescence, at 10 µM, actives lie on both sides.
Test [7] is described as follows: inhibitors of Sendai virus-induced IRF3 signaling, primary screen, TLR/RLR signaling modifier project, cell-based, Sendai virus stimulus, luciferase, 10K MLSCN set (AID 602276).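 Also: firefly luciferase from ISG56 promoter only with Renilla not read in this screen; 0% = Sendai virus plus DMSO and 100% = medium plus DMSO without virus.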 The conditions noted are these: HEK293 RL24 IRF3 luciferase reporter, at 10 µM, stronger effect = higher value. For orientation: A reporter such as luciferase makes a cellular process visible.
Test [8] is described as follows: inhibitors of poly I:C-induced TLR3 signaling, primary screen, cell-based, poly I:C stimulus, luciferase, 10K MLSCN set (AID 602277;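 active = inhibition of the reporter signal at or above 50%; inactive = inhibition below 50%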). The conditions noted are these: HEK293-TLR3 RL24 IRF3 luciferase reporter, at 10 µM, stronger effect = higher value.

Consider 14 compounds from PubChem BioAssay.

The source made the active and inactive calls.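 The calls were made as follows, unless noted: active = inhibition at or above 50% at 10 µM; inactive = inhibition below 50%.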

Chain of Voltage-gated potassium channel subunit beta-2 (Rattus norvegicus) (P62483 whole entry, looked up): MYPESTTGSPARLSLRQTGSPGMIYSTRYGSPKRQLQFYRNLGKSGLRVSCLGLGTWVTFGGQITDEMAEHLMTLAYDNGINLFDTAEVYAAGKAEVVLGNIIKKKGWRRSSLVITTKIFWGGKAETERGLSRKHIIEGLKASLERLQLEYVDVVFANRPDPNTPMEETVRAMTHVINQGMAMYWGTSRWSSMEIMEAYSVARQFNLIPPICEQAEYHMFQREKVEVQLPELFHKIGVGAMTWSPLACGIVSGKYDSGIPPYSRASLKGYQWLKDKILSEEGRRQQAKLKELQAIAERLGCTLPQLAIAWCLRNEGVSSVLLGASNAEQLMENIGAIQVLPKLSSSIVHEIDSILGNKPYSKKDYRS
Chain of Alpha-2C adrenergic receptor (Homo sapiens) (P18825 whole entry, looked up): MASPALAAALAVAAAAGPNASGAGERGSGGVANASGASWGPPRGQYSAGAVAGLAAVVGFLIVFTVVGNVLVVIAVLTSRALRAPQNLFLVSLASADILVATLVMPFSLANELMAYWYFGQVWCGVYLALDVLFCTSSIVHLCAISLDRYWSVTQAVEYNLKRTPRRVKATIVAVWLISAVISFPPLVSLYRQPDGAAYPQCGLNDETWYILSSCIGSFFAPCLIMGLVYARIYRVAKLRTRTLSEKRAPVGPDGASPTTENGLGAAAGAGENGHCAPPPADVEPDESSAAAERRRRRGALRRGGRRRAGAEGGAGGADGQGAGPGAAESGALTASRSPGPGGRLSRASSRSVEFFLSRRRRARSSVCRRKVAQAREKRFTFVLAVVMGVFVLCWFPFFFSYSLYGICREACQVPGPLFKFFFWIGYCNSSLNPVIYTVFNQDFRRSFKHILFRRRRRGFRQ

Consider `Brc1ccc2[nH]c3nc(SCCN4CCOCC4)nnc3c2c1`, for which, in test [1], the cell count is 683. Besides, the inhibition (as a rule, the drop in the measured response relative to a control, in per cent) is -6.3% (inactive) in test [1], -31.6% (inactive) in test [3], -18.9% (inactive) in test [7] and -40.9% (inactive) in test [8]. In addition, in test [2], the inhibition of aggregation was 9% (inactive). Besides, the nuclei count worked out at 84.2% in test [2] and 114% in test [3]. The fluorescence slope in test [4] was -0.56 (inactive). In addition, in test [5], the NADPH fluorescence slope was 1.6e-05 (inactive). Besides, the slope in test [6] was 0.00594 (inactive).
Take `CC(=O)Nc1ccc(S(=O)(=O)N2CCC(NC(C)=O)(c3cccc(F)c3)CC2)cc1`: in test [1], the cell count is 682. Besides, the inhibition in test [1] is -5.8% (inactive); in test [3], -10.1% (inactive); in test [7], 8.44% (inactive); in test [8], 28.9% (inactive). In addition, the inhibition of aggregation in test [2] was -25.6% (inactive). Moreover, the results for the nuclei count in test [2] and in test [3] were 130% and 109%, respectively. Besides, in test [4], the fluorescence slope was -0.494 (inactive). Besides, the NADPH fluorescence slope in test [5] is -4.3e-05 (inactive). For the same compound, the slope in test [6] was 0.0062 (inactive).
Take `CC1=C(C(=O)Nc2ccc(F)cc2)C(c2cccc(C)c2)n2nc(CCCO)nc2N1` (centres undefined): the cell count in test [1] amounted to 784. Further, the inhibition is -3.5% (inactive) in test [1], -32.3% (inactive) in test [3], 13.9% (inactive) in test [7] and 41.1% (inactive) in test [8]. The inhibition of aggregation in test [2] is 6.5% (inactive). Besides, the nuclei count stood at 88.4% in test [2] and 133% in test [3]. Moreover, in test [4], the fluorescence slope was -0.405 (inactive). Further, in test [5], the NADPH fluorescence slope was -1.6e-05 (inactive). Moreover, the slope in test [6] is 0.00457 (inactive).
`CC(C)CC1NC2(C(=O)N(C)c3ccccc32)C2C(=O)N(C(C)C)C(=O)C12` (centres undefined): the cell count in test [1] was 798. Besides, the inhibition was -5.5% (inactive) in test [1], 13.8% (inactive) in test [3], -1.45% (inactive) in test [7] and -17% (inactive) in test [8]. In addition, in test [2], the inhibition of aggregation was -49.8% (inactive). Moreover, the nuclei count in test [2] came to 72.1%; in test [3] it was 103%. For the same compound, the fluorescence slope in test [4] is -0.482 (inactive). For the same compound, in test [5], the NADPH fluorescence slope was 9.4e-06 (inactive). Moreover, the slope in test [6] is 0.00636 (inactive).
As for `O=C(CN1CCN(Cc2ccc3c(c2)OCO3)CC1)Nc1ccc2c(c1)OCCO2`, the cell count in test [1] is 248. Further, the inhibition in test [1] was -3% (inactive); in test [3], -19.1% (inactive); in test [7] it was 0.946% (inactive); in test [8], 17.2% (inactive). Besides, the inhibition of aggregation in test [2] is 2.7% (inactive). The nuclei count in test [2] is 75.7%; in test [3], 85.5%. In test [4], the fluorescence slope was -0.583 (inactive). In addition, in test [5], the NADPH fluorescence slope was -4.2e-05 (inactive). Besides, the slope in test [6] was 0.00576 (inactive).
Turning to `CCOC(=O)c1sc(NC(=O)c2noc3c2CCCC3)c(C(=O)OCC)c1C`, the cell count in test [1] is 688. The inhibition in test [1] is -2.9% (inactive); in test [3], -47.9% (inactive); in test [7], 2.17% (inactive); in test [8], 6.46% (inactive). Also, in test [2], the inhibition of aggregation is -14.8% (inactive). Also, the nuclei count was found to be 120% in test [2] and 87.6% in test [3]. Further, the fluorescence slope in test [4] was -0.549 (inactive). For the same compound, the NADPH fluorescence slope in test [5] is 1e-05 (inactive). In addition, the slope in test [6] was 0.0086 (inactive).
For the compound `CCCCOc1cc(=O)[nH]c(=O)[nH]1`, the cell count in test [1] worked out at 379. In addition, the inhibition in test [1] was 11.7% (inactive); in test [3], 5.6% (inactive); in test [7], 10.4% (inactive); in test [8] it was 8.55% (inactive). Further, in test [2], the inhibition of aggregation was 14.6% (inactive). Further, the nuclei count is 84.2% in test [2] and 89.2% in test [3]. Also, the fluorescence slope in test [4] is -0.383 (inactive). The NADPH fluorescence slope in test [5] was -5.2e-06 (inactive). The slope in test [6] was 0.00308 (inactive).
With `CCS(=O)(=O)N1CCCC(c2nc(-c3cccc(OC)c3)no2)C1` (centres undefined), the cell count in test [1] stood at 730. For the same compound, the inhibition in test [1] is -52% (inactive); in test [3], -66.1% (inactive); in test [7] it was -28.7% (inactive); in test [8], -59.2% (inactive). For the same compound, the inhibition of aggregation in test [2] is -9.9% (inactive). The nuclei count in test [2] worked out at 92.1%; in test [3] it was 104%. The fluorescence slope in test [4] was -0.535 (inactive). Moreover, the NADPH fluorescence slope in test [5] is 1.2e-05 (inactive). Also, the slope in test [6] was 0.00638 (inactive).
With `CC1Cn2c(nnc2-c2ccc(F)cc2)S1` (centres undefined), the cell count in test [1] stood at 741. The inhibition in test [1] was -17.7% (inactive); in test [3], -40% (inactive); in test [7] it was -1.17% (inactive); in test [8] it was 28.5% (inactive). Moreover, the inhibition of aggregation in test [2] is -26.8% (inactive). For the same compound, the results for the nuclei count in test [2] and in test [3] were 119% and 101%, respectively. Moreover, in test [4], the fluorescence slope was -0.583 (inactive). In addition, the NADPH fluorescence slope in test [5] is -2.2e-05 (inactive). In test [6], the slope is 0.00604 (inactive).
Consider `CCOC(=O)c1cc(CC)sc1NC(=O)CCC(=O)O`, for which the cell count in test [1] came out at 415. Moreover, the inhibition was -3.2% (inactive) in test [1], -75.3% (inactive) in test [3], 22% (inactive) in test [7] and 26.5% (inactive) in test [8]. The inhibition of aggregation in test [2] was 3% (inactive). In addition, the nuclei count in test [2] came out at 99.8%; in test [3] it was 109%. For the same compound, the fluorescence slope in test [4] was -0.433 (inactive). Also, the NADPH fluorescence slope in test [5] was -4.9e-06 (inactive). For the same compound, in test [6], the slope is 0.00617 (inactive).
Regarding `COC(=O)c1cc(=O)nc2sc(-c3cccs3)nn12`, in test [1], the cell count stood at 349. For the same compound, the inhibition in test [1] was 5.5% (inactive); in test [3], -73.7% (inactive); in test [7], 12.6% (inactive); in test [8], 29.9% (inactive). Further, the inhibition of aggregation in test [2] was 4.7% (inactive). In addition, the nuclei count turned out to be 100% in test [2] and 105% in test [3]. Besides, the fluorescence slope in test [4] is -0.463 (inactive). Further, the NADPH fluorescence slope in test [5] was -2.2e-05 (inactive). In addition, the slope in test [6] was 0.006 (inactive).
Take `CCOC(=O)N1CCN(C(=O)Cn2ncn3nc(-c4cccs4)cc3c2=O)CC1`: the cell count in test [1] amounted to 313. Further, the inhibition was -0.8% (inactive) in test [1], 9.5% (inactive) in test [3], -1.73% (inactive) in test [7] and -47.5% (inactive) in test [8]. Also, the inhibition of aggregation in test [2] is 14.8% (inactive). The nuclei count in test [2] came to 79.5%; in test [3] it was 88.5%. Further, in test [4], the fluorescence slope is -0.404 (inactive). Moreover, in test [5], the NADPH fluorescence slope was 2e-05 (inactive). Moreover, the slope in test [6] is 0.00387 (inactive).
In the case of `COC(=O)c1sc2ccccc2c1NC(=O)c1cccs1`, in test [1], the cell count is 729. Further, the inhibition in test [1] is 16.4% (inactive); in test [3], 1.4% (inactive); in test [7], -16.8% (inactive); in test [8], -27.9% (inactive). Further, the inhibition of aggregation in test [2] is 21.4% (inactive). Besides, the nuclei count in test [2] stood at 101%; in test [3] it was 99.1%. The fluorescence slope in test [4] is -0.551 (inactive). In addition, the NADPH fluorescence slope in test [5] is -2.2e-05 (inactive). Further, the slope in test [6] was 0.00536 (inactive).
As to `CC(C)CCn1c(NCCc2ccccc2)nc2c1c(=O)n(C)c(=O)n2C`, in test [1], the cell count turned out to be 753. The inhibition in test [1] is -8% (inactive); in test [3], -17.6% (inactive); in test [7] it was 9.59% (inactive); in test [8], 32.1% (inactive). Further, the inhibition of aggregation in test [2] is 1.3% (inactive). Besides, the nuclei count amounted to 120% in test [2] and 108% in test [3]. Further, the fluorescence slope in test [4] was -0.409 (inactive). Further, the NADPH fluorescence slope in test [5] was -7.3e-05 (inactive). Moreover, the slope in test [6] was 0.00481 (inactive).
